This is an account of results in PubChem BioAssay (NCI).

Holding throughout (assay): NCI-60 one-dose screen, 48 h (100 = growth as untreated, 0 = no growth, -100 = all killed)
Conditions in all cases: 10 µM unless noted

Assay [1] relates to DU-145 prostate.
Assay [2] has as its system K-562 leukemia.
The subject of assay [3] is MALME-3M melanoma.
In assay [4] the test system is MDA-MB-231 breast.
For assay [5], the system named is RXF 393 renal.
The subject of assay [6] is SF-268 CNS.
Assay [7] relates to SF-539 CNS.
For assay [8], the system named is UACC-257 melanoma.
Assay [9] concerns M14 melanoma.
Assay [10] concerns HCT-15 colon.
Assay [11] concerns HT29 colon.
For assay [12], the system named is SNB-75 CNS.
Assay [13] concerns SNB-19 CNS.
For assay [14], the system named is U251 CNS.
The subject of assay [15] is PC-3 prostate.
The test system of assay [16] is SK-MEL-5 melanoma.
Assay [17] concerns UACC-62 melanoma.
Assay [18] has as its system LOX IMVI melanoma.
Assay [19] concerns SK-MEL-28 melanoma.

The panel holds about 83,000 compounds, 20% with a hit somewhere; the sample as a whole holds those more often.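 Percent growth is the endpoint: 0 to 100 indicates growth inhibition (40 means 60% inhibition), 0 means no net growth, and negative values indicate cell death.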 Unmarked numbers belong to inactive results. Activity calls are given as the source filed them. The calls were made as follows: active = growth percent below 10; inactive = the rest.

With `CCCNC(=S)N/N=C(\C)c1ccccn1`, the growth is 34.3% in [1]; 17% in [2]; 24.3% in assay [3]; 41.1% in assay [4]; 10.4% in assay [5]; 38.7% in [6]. The growth is 24.2% in assay [7]; 12% in [8]; 6.11% (active) in [9]; 28.5% in assay [10]; 37.2% in assay [11]; 74.2% in assay [12]. Also, the growth was 38.4% in assay [13]; 21.7% in assay [14]; 26.7% in assay [15]; 22.4% in [16]; 11.1% in assay [17]; 9.29% (active) in assay [18]. The growth in assay [19] was 52.4%.
Regarding `C#CCNC(=S)N/N=C(\C)c1ccccn1`, the growth in [1] is 15.4%; in assay [2], 15.2%; in assay [3], 12.1%; in [4], 39.5%; in [5], 6.73% (active); in assay [6], 14.7%. Also, the growth in assay [7] is 1.69% (active); in assay [8] it was 16.4%; in [9], -21.7% (active); in assay [10], 28.4%; in assay [11] it was 31.5%; in assay [12], 43.4%. Also, the growth was 38.8% in [13]; 23.1% in assay [14]; 48.1% in [15]; -30.5% (active) in assay [16]; -5.96% (active) in assay [17]; 15.3% in assay [18]. Also, the growth in assay [19] is 55.3%.
With `CC(=O)c1ccc(-n2c(-c3cc(-c4ccsc4)n[nH]3)n[nH]c2=S)cc1`, the growth in assay [1] is 110%; in assay [2] it was 105%; in [3], 106%; in assay [4], 105%; in [5] it was 106%; in [6] it was 107%. Also, the growth is 97.5% in assay [7]; 101% in assay [8]; 97.8% in assay [9]; 96.5% in assay [10]; 94.1% in [11]; 91.2% in assay [12]. Further, the growth in [13] was 101%; in assay [14], 102%; in [15], 84.3%; in assay [16], 101%; in assay [17], 95.9%; in assay [18] it was 99%. The growth in [19] was 98.8%.
As for `CC(=O)c1c(O)c(C)c(O)c2c1OC1=CC(=O)/C(=C(/C)N)C(=O)C12C` (configuration not stated), the growth in assay [1] is 100%; in assay [2], 83%; in [3], 96.9%; in assay [4], 90.8%; in assay [5] it was 92.2%; in assay [6], 95.2%. Also, the growth in assay [7] was 99.7%; in [8], 100%; in assay [9] it was 93.6%; in assay [10] it was 83.3%; in assay [11], 65.1%; in assay [12] it was 91.5%. For the same compound, the growth in assay [13] was 103%; in [14], 94.7%; in assay [15] it was 85.1%; in assay [16] it was 88.4%; in assay [17] it was 77.8%; in assay [18], 86.6%. For the same compound, the growth in assay [19] was 105%.
Regarding `O=C(O)C1[S][Sb]([CH](C(=O)O)[CH](C(=O)O)[Sb]2[S]C(C(=O)O)C(C(=O)O)[S]2)[S]C1C(=O)O` (configuration not stated), the growth in [1] is 97.1%; in assay [2], 76%; in assay [3], 31.3%; in [4], 88.2%; in assay [5] it was 103%; in assay [6], 104%. Also, the growth in assay [7] was 76.3%; in assay [8], 89.3%; in assay [9], 74.5%; in assay [10], 87.6%; in assay [11] it was 80.8%; in assay [12] it was 83.8%. The growth in [13] was 92.9%; in assay [14], 73.1%; in assay [15], 83.4%; in assay [16], 3.78% (active); in assay [17], 89.2%; in assay [18] it was 8.37% (active). The growth in assay [19] is 61.1%.
As to `CCN(CC)CCCC(C)N/C(c1cccc(OC)c1)=c1\c(=O)[nH]n(-c2c3ccccc3nc3ccccc23)c(=O)\c1=C(/NC(C)CCCN(CC)CC)c1cccc(OC)c1` (configuration not stated), the growth is -13.5% (active) in assay [1]; -22.1% (active) in assay [2]; -93.9% (active) in [3]; -51.9% (active) in assay [4]; -78.3% (active) in assay [5]; -48.8% (active) in [6]. In addition, the growth in assay [7] is -91.5% (active); in [8] it was -95.5% (active); in assay [9] it was -80% (active); in assay [10], 2.74% (active); in assay [11], -68% (active); in [12] it was -22.5% (active). Also, the growth in assay [13] is 13%; in assay [14], -73% (active); in assay [15], -57.7% (active); in [16] it was -98.9% (active); in assay [17] it was -77.9% (active); in assay [18], -66.1% (active). In [19], the growth was -96% (active).
As for `C/C(CC(=O)NNc1ccc([N+](=O)[O-])cc1)=N\Nc1ccc([N+](=O)[O-])cc1`, the growth was 62.1% in assay [1]; 12.9% in [2]; 93.4% in [3]; 47% in assay [4]; 118% in [5]; 83.8% in assay [6]. For the same compound, the growth in [7] is 68.2%; in assay [8] it was 99.6%; in assay [9] it was 25.5%; in [10], 49.6%; in [11] it was 71.4%; in assay [12] it was 97.3%. In addition, the growth in assay [13] is 104%; in assay [14], 78.5%; in assay [15], 54.7%; in assay [16] it was 59.4%; in assay [17], 9.12% (active); in assay [18] it was 70.3%. The growth in assay [19] was 114%.
As for `c1ccc(C(CC2=NCCCN2)c2ccccc2)cc1`, the growth in [1] is 102%; in [2] it was 107%; in assay [3], 93.2%; in [4], 88.6%; in assay [5], 113%; in assay [6], 100%. Besides, the growth in [7] was 88%; in assay [8] it was 97.7%; in [9], 92.5%; in assay [10], 114%; in assay [11], 102%; in [12], 86.2%. In addition, the growth was 107% in [13]; 90.8% in [14]; 83.9% in [15]; 105% in assay [16]; 89.6% in assay [17]; 97.8% in assay [18]. For the same compound, in [19], the growth was 107%.
